# UCHL1 inh – blocks human UCHL1 ubiquitin-rhodamine cleavage; inhibition, % at 20 µM; AID 1645859; purified UCHL1, Ub-rhodamine cleavage fluorescence; 0.2% of 47,000 active; P09936
# USP8 inh – blocks human USP8 ubiquitin-rhodamine cleavage | P40818 | purified USP8, Ub-rhodamine cleavage fluorescence, 30 min | inhibition, % at 20 µM | 4.2% of 47,000 active | AID 1645853
# USP10 block – inhibitors of human USP10 deubiquitinase | Q14694 | purified USP10, Ub-rhodamine fluorescence, 60 min | inhibition, % at 20 µM | 1.1% of 47,000 active | AID 1645856
# Target sequence (Q14694 whole entry, looked up): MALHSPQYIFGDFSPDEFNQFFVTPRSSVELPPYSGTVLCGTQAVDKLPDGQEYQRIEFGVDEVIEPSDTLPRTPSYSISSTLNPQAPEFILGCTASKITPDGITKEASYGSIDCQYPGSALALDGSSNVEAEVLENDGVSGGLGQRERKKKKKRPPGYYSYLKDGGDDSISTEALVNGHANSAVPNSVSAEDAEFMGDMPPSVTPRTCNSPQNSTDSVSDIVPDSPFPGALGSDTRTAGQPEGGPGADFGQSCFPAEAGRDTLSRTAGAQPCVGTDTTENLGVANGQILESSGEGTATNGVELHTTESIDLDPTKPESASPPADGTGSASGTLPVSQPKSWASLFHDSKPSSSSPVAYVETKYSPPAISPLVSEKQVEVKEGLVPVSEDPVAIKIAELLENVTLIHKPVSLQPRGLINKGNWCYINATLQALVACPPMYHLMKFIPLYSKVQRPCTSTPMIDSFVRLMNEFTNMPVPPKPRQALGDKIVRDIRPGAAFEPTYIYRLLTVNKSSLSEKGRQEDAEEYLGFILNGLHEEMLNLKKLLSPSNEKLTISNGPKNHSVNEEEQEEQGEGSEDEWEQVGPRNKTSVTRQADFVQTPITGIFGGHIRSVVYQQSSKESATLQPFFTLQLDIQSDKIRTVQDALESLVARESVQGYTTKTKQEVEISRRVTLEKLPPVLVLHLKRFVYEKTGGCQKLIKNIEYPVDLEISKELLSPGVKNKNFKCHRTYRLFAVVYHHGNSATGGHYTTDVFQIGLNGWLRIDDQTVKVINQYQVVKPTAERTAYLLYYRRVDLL
# USP7 inh – inhibitors of human USP7 deubiquitinase; purified USP7, Ub-rhodamine cleavage fluorescence; inhibition, % at 20 µM; 0.3% of 47,000 active; AID 1645854
# A number is an active result; – = inactive. An excerpt weighted towards active compounds, which were near 4.6% of everything screened. No stated cut-off is given here; in the data, active means inhibition above about 30%; inactive means the rest.
SMILES,UCHL1 inh,USP8 inh,USP10 block,USP7 inh
O=S(=O)(c1ccc2nsnc2c1)N1CCCCC1c1cccnc1 (stereo not drawn),–,–,–,–
COc1cccc(O[C@@H]2C[C@@H](NC(=O)c3cccnc3)[C@H](O)[C@H]2O)c1,–,–,–,–
CC(C)Cn1c(=O)c2nscc2n(CC(=O)NCc2ccccc2)c1=O,–,39.0,–,–
Cc1ccc2nc(NC(=O)C3CC(=O)N(Cc4ccccc4)C3)sc2c1 (stereo not drawn),–,31,–,–
Cc1cccc(N2CC(C(=O)N3CCOCC3)CC2=O)c1 (stereo not drawn),–,–,–,–
CCc1nc2c(NC(=O)NC3CCCCC3)cccn2n1,–,32,–,–
Cc1cc(NC(=O)COc2ccc3oc4c(c3c2)CCCC4)n(-c2ccccc2)n1,–,–,39.0,–
COc1ccc(O)c(C(=O)OCc2cc(=O)oc3ccc4ccccc4c23)c1,–,37,–,–
O=C(Nc1ccc(N2CCOCC2)cc1)C1=NCCN1,–,–,–,–
O=C(Cn1cncc(-c2nc(-c3ccccc3)cs2)c1=O)Nc1ccc(F)cc1F,–,41,–,–
CCOC(=O)c1cc2c(ccn2C)n1Cc1ccccc1C#N,–,–,–,–
O=c1[nH]c(C2CCN(S(=O)(=O)c3cccc4ccccc34)CC2)nc2c1nnn2Cc1ccccc1Cl,–,–,–,–
CCOc1ccc(NC(=O)Cn2c(-c3ccccc3)cc(C(C)=O)c2C)cc1,–,36,–,–
COc1ccc(-c2nnc(SCC(=O)Nc3ccc4[nH]c(=O)[nH]c4c3)n2C)cc1,–,38,–,–
O=[N+]([O-])c1ccc(CN2CCC(c3cc(-c4ccc(Cl)cc4)n[nH]3)CC2)cc1,–,–,–,–
O=C(CCSc1nnnn1-c1ccccc1)Nc1cc(C(F)(F)F)ccc1Cl,–,–,–,35
CCOC(=O)c1ccc(OCC2c3cc(OC)c(OC)cc3CCN2C(=O)C(C)Oc2ccccc2)cc1 (stereo not drawn),–,85,–,–
N#Cc1cccc(C(=O)N2CCN(c3cc(-c4ccccc4)[nH]n3)CC2)c1,–,–,–,–
CCc1nc2c(NC(=O)C3CCCCC3)cccn2n1,–,–,–,–
CC(C)(C)c1nn(-c2ccccc2)c2[nH]c(=O)c(CNC3CC3)cc12,–,82,–,–
Cc1cccc(OCC(=O)N(C)Cc2cc(=O)[nH]c3ccccc23)c1,–,30,–,–
Cc1ccc2c(c1)C(=O)N(C(C)C(=O)N1CCC(O)CC1)CC1(CCOCC1)O2 (stereo not drawn),–,–,–,–
CC[C@@H](C(=O)[C@@H](C)[C@@H](O)[C@H](C)CCc1ccc(C)c(O)c1C(=O)O)[C@@H]1O[C@](CC)([C@H]2CC[C@](O)(CC)[C@H](C)O2)C[C@@H]1C,–,–,60,–
Cc1ccc2cccc(OCc3nnc(SCC(=O)c4ccc(Cl)cc4)n3C)c2n1,–,33,–,–
COc1ccc(-c2nc(-c3nnn(Cc4ccc(F)cc4)c3C)no2)c(OC)c1,–,60,–,–
SMILES,UCHL1 inh,USP8 inh,USP10 block,USP7 inh
CC(C)Cn1c(=O)c2nscc2n(CC(=O)NC2CCCC2)c1=O,–,–,–,–
CC(=O)c1cccc(NC(=O)c2ccc(OC3CSC3)cc2)c1,–,–,–,–
c1ccc2c(c1)CCN(c1ncnc3sc4c(c13)CCCC4)C2,–,–,–,–
COCC1CN(C(=O)c2ccnnc2)Cc2cn(CC3CC3)nc21 (stereo not drawn),–,–,–,–
O=C1NCCN(C(=O)CCn2ccccc2=O)CC1Cc1ccc(-c2ccccc2)cc1 (stereo not drawn),–,42,–,–
COc1ccc(S(=O)(=O)N2CCc3ccccc32)cc1C(=O)Nc1ccc2c(c1)NC(=O)C(C)O2 (stereo not drawn),–,71.5,34.7,–
O=c1[nH]c(C2CCN(S(=O)(=O)c3ccc(S(=O)(=O)N4CCOCC4)cc3)CC2)nc2c1nnn2Cc1ccc(F)cc1,31,89,45,30
CCOc1ccc(S(=O)(=O)NCc2ccccc2Cl)c2ccccc12,–,30.4,–,–
Cc1ccc(NC(=O)N2CCCN(c3ncccc3C#N)CC2)cc1Cl,–,–,–,–
Cc1cccc(C)c1OCC(=O)N(C)Cc1cc(=O)[nH]c2ccccc12,–,–,–,–
O=C(Cn1c(=O)[nH]c2c(-c3ccccc3)c[nH]c2c1=O)N1CCCCCC1,–,46,–,–
CC(=O)N1CCc2cc(S(=O)(=O)NC(C(=O)Nc3nc4ccc(C)cc4s3)C(C)C)ccc21 (stereo not drawn),–,30,–,–
CC(=O)N1CC2(CCN(C(=O)C(C)(C)C)CC2)Nc2ccccc21,–,32,–,–
CCOC(=O)N1CCN(C(=O)c2ccc(CNS(=O)(=O)c3ccc(NC(C)=O)cc3)cc2)CC1,–,–,–,–
CC(C)CCNC(=O)c1ccc2ccnc(N3CCN(c4ccccc4F)CC3)c2c1,–,67,–,–
CC(C)COc1ccc(C(=O)Oc2ccc(-n3cnnn3)cc2)cc1,–,37,–,–
COc1ccc(NCc2nnc(SCC(=O)Nc3cccc4ccccc34)n2C)cc1,–,45,–,–
Cc1cncc(C(=O)N[C@@H]2C[C@@H](Oc3ccccc3)[C@H](O)[C@H]2N(C)C)c1,–,–,–,–
Cc1cc2c(=O)oc(-c3ccccc3Br)nc2s1,–,44,–,–
Cn1c2ccccc2c(=O)c2c(=O)n(-c3cccc(Cl)c3)c(-c3cccs3)nc21,–,94.4,63.1,65.9
Cc1ccc(-n2ccc(=O)c(-c3nc(-c4ccccc4F)no3)n2)cc1,–,–,–,–
COc1ccc(-c2cc(C(=O)N3CCN(CCOc4ccc(Cl)cc4)CC3)[nH]n2)cc1,–,–,–,–
CCOC(=O)c1cc2c(ccn2C)n1Cc1ccc2ccccc2n1,–,57,–,–
CC(=O)c1cccc(NC(=O)c2sc3nc(-c4cccc([N+](=O)[O-])c4)cn3c2C)c1,–,58,–,–
Cc1ccc(NC(=O)C2C3C=CC4(O3)C2C(=O)N(C2CCCCC2)C4C(=O)NC2CCCCC2)cc1 (stereo not drawn),–,–,–,–
SMILES,UCHL1 inh,USP8 inh,USP10 block,USP7 inh
Cc1ccc(NC(=O)c2cnc(N3CCN(C)CC3)nc2C)cc1,–,–,–,–
COc1ccc(-c2nc(-c3cn(-c4cccc(Cl)c4)nn3)no2)c(OC)c1,–,–,34,–
CN(C)CCNC(=O)c1ccnn1-c1ccc2ccc(-c3ccncc3)cn12,–,–,–,–
CCOC(=O)N1CCC(NC(=O)Cn2cccc2C(=O)c2ccccc2)CC1,–,–,–,–
COc1ccc(N2C(=O)c3cc4ccccc4n3CC2(C)C(=O)NC2CCCC2)cc1 (stereo not drawn),–,31.2,–,–
CCOc1ncccc1C(=O)Nc1ccnn1Cc1ccc(C)s1,–,–,–,–
CC1=C(C(=O)OC2CCCCCC2)C(c2ccccc2[N+](=O)[O-])CC(=O)N1 (stereo not drawn),–,62,–,–
CC(=O)c1cccc(NC(=O)c2cnc(NCc3ccccc3F)nc2C)c1,–,–,–,–
COc1ccc(C(=O)Nc2nc(-c3ccc4c(c3)NC(=O)CO4)c(C)s2)cc1OC,–,–,–,–

# Compound activity: PubChem BioAssay, Buhrlage Lab, Dana-Farber Cancer Institute and Novartis Institutes for BioMedical Research (Cambridge, Mass)
